Values joined by “and” are separate entries in the source; they are usually repeats but may differ in a detail not shown here. Equal values may be shown once. About 79,000 compounds went through this panel and 15% of them were active in at least one assay; those are over-represented in the sample as a whole. Active and inactive are the calls of the source. Cut-off read from the data, not from the text of the source: active = growth inhibition above about 70%; inactive = the rest. Where a SMILES comes first, the peptide text is derived from it. Bridges are numbered along the chain shown (N, C = ends). [ ]: non-standard residue; d: D form. Aib = CC(C)(N)C(=O)O; βAla = NCCC(=O)O
Tests used:
[1] = NCI Yeast Anticancer Drug Screen. Data for the rad50 strain (AID 155);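 note: 0% = growth of vehicle-only cultures of the same strain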; conditions: S. cerevisiae rad50 strain growth inhibition, stronger effect = higher value; at 50.0 µM unless noted
Procedure, shortened: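 Yeast carrying a defined DNA repair defect were exposed to test compounds, and growth was compared with vehicle-treated controls to give percent inhibition.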

[2] = NCI Yeast Anticancer Drug Screen. Data for the mec2-1 strain (AID 157); conditions: S. cerevisiae mec2-1 strain, stronger effect = higher value; at 50.0 µM unless noted
Procedure, shortened: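 Mutant yeast (mec2-1) grown with compound; growth inhibition relative to vehicle control reported.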

[3] = NCI Yeast Anticancer Drug Screen. Data for the sgs1 mgt1 strain (AID 161);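 note: 0% = growth of cultures given vehicle only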; conditions: S. cerevisiae sgs1 mgt1 strain, stronger effect = higher value; at 50.0 µM unless noted
Procedure, shortened: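 Yeast cells carrying a defined DNA-repair defect were exposed to test compounds. Growth inhibition was measured relative to vehicle-treated controls.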

[4] = NCI Yeast Anticancer Drug Screen. Data for the cln2 rad14 strain (AID 165);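 note: 0% = growth equal to vehicle treated cultures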; conditions: S. cerevisiae cln2 rad14 strain, stronger effect = higher value; at 50.0 µM unless noted
Procedure, shortened: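 Readout is yeast growth inhibition versus vehicle-treated controls, using a strain with cln2 and rad14 alterations exposed to compound.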

[5] = NCI Yeast Anticancer Drug Screen. Data for the bub3 strain (AID 167); conditions: S. cerevisiae bub3 mutant strain, stronger effect = higher value; at 50.0 µM unless noted
Procedure, shortened: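 Compounds were applied to a genetically altered yeast strain carrying a cell-cycle control defect. Growth inhibition was scored against vehicle-treated controls.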

[6] = NCI Yeast Anticancer Drug Screen. Data for the mlh1 rad18 strain (AID 175); conditions: S. cerevisiae mlh1 rad18 strain growth inhibition, stronger effect = higher value; at 50.0 µM unless noted
Procedure, shortened: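 Genetically defined yeast (DNA repair-deficient) exposed to compounds; growth inhibition determined relative to vehicle.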

Measured: growth inhibition

CCOC(=O)C(=O)/C(=C/N1C(=O)CC(=O)NC1=S)C(=O)OCC
inactive: [1] -19.6% | [2] -47.2% | [3] -25% | [4] -13.9% | [5] -34.9% | [6] -10.6%

O=C(CC1(O)C(=O)Nc2ccc(Br)cc21)c1ccc2c(c1)OCO2 (configuration not stated)
inactive: [1] 2.7% | [2] 5.35% | [3] 11.4% | [4] -6.5% | [5] 36.5% | [6] -1.15%

Cc1ccccc1C=NC12CC3CC(CC(C3)C1)C2
inactive: [1] -24.8% | [2] -18.1% | [3] -22.2% | [4] 7.2% | [5] -8.4% | [6] -25.1%

COc1ccc(-c2cc(=O)c3c(O)c(O)c(OC)cc3o2)cc1O
inactive: [1] -5.15% | [2] -28.6% | [3] -55.9% | [4] -8.4% | [5] -2.6% | [6] -18.3%

CN(C)N1C(=O)S/C(=C\c2ccc([N+](=O)[O-])cc2)C1=O
inactive: [1] -24.4% | [2] -14.3% | [3] 1.15% | [4] 6.3% | [5] -4.1% | [6] -16.2%

Cc1cc2nc3c(=O)[nH]c(=O)nc-3n(C/C=N/NC(N)=S)c2cc1C
inactive: [1] 5.75% | [2] -7.65% | [3] -5.05% | [4] -45.1% | [5] -12.8% | [6] -2.7%

COc1cc(OC)c(I)cc1Cl
inactive: [1] -10.1% | [2] -37.5% | [3] 4.55% | [4] 13.4% | [5] -29.2% | [6] -12.3%

CC(=O)NCCc1c[nH]c2ccc(Cl)cc12
inactive: [1] -33.5% | [2] 21.4% | [3] -27.4% | [4] -11.6% | [5] 26.8% | [6] -10.1%

CN(C)/N=C(\CBr)c1ccc([N+](=O)[O-])cc1
inactive: [1] -1.8% | [2] 4.9% | [3] 6.75% | [4] 11.2% | [5] -3% | [6] 5.4%

COc1ccc(C2OC3=C(Nc4cc(C)c(C)cc4N3)C2=O)cc1 (configuration not stated)
inactive: [1] 11.2% | [2] -8.05% | [3] 2.05% | [4] -1.35% | [5] -22.3% | [6] 13.8%

Cc1ccc(S(=O)(=O)Nc2ccc([N+](=O)[O-])cc2-c2ccccc2)cc1
inactive: [1] -0.25% | [2] -9.2% | [3] 0.2% | [4] -1.15% | [5] 5.15% | [6] 4.2%

Cc1nc(C(N)=S)sc1C(=O)C/C(=N/N)C(=O)Nc1ccc(Cl)cc1
inactive: [1] 2.05% | [2] -8.55% | [3] 3.2% | [4] -3.65% | [5] -17.8% | [6] -20.9%

c1ccc(CNc2nnnc3ccccc23)cc1
inactive: [1] -2.75% | [2] -1.45% | [3] -2.4% | [4] -30.8% | [5] -14.5% | [6] 2.2%

NC(=O)CC(NC(=O)CCl)C(=O)O (configuration not stated)
inactive: [1] -12.3% and -15% | [2] -24.8% and -8.15% | [3] 2.1% | [4] 12.4% | [5] -0.35% | [6] -22.4% and -16.1%

COc1ccc(/C(=C(/c2ccc(OC)cc2)C2CC2)C2CC2)cc1
inactive: [1] -5.3% | [2] 7.25% | [3] 11% | [4] -14.8% | [5] 5.45% | [6] 10.6%

Cc1cc(Cl)ccc1NC(=O)C1C(=O)N(c2ccc(Cl)cc2C)C(=O)/C1=N\N (configuration not stated)
inactive: [1] 0.65% | [2] -31.4% | [3] 10.4% | [4] -18.9% | [5] -9.1% | [6] 9.7%

CC(C)(C)OC(=O)CC(NC(=O)OC(C)(C)C)C(=O)NC(C(=O)O)C(O)c1ccccc1 (configuration not stated)
inactive: [1] -19.4% | [2] -24.9% | [3] -15.3% | [4] -22.9% | [5] -9.45% | [6] -28.6%

CCOC(=O)NC(=S)c1ccc[nH]1
inactive: [1] -10.7% | [2] -42.2% | [3] 0.2% | [4] 4.6% | [5] -36.8% | [6] -20.2%

CC(C)CCC[C@@H](C)[C@H]1CC[C@H]2[C@@H]3CCC4=CC(=O)NCC[C@]4(C)[C@H]3CC[C@]12C
inactive: [1] 12.8% | [2] -3.25% | [3] 34.6% | [4] 27.2% | [5] -9.35% | [6] 15.9%

ON=C1CCC(c2ccccc2)CC1 (configuration not stated)
inactive: [1] -21.3% | [2] -24% | [3] 13.8% | [4] -24.2% | [5] 2.85% | [6] -9.6%

CCCCCC1CC(=O)NC1C(=O)O (configuration not stated)
inactive: [1] -2.75% | [2] 1.25% | [3] -10.8% | [4] -8.8% | [5] -1.15% | [6] -8.95%

CN(C)c1nc(NC(=O)NC(=O)c2c(F)cccc2F)nc(N(C)C)n1
inactive: [1] -2% | [2] 11.3% | [3] 1.55% | [4] 8.45% | [5] 18.8% | [6] 10.3%

Cc1ccc2nc(Sc3c([N+](=O)[O-])ncn3C)[nH]c2c1
inactive: [1] -16.1% | [2] -16.4% | [3] -18.2% | [4] 5.75% | [5] -20.7% | [6] -25.4%

CCOC(=O)c1[nH]c(C)c(C#N)c1C
inactive: [1] -34.4% | [2] -26.6% | [3] -12.7% | [4] -34.6% | [5] -20.8% | [6] -19.1%

O=C(CN1CCCCCC1)Nc1ccc2c(c1)C(=O)c1ccc(NC(=O)CN3CCCCCC3)cc1C2=O
inactive: [1] -12.3% | [2] 37.8% | [3] 51.1% | [4] 38.6% | [5] 8.95% | [6] 36.4%

COc1ccc(/C=C/C(=O)O)c(OC)c1
inactive: [1] 1.25% | [2] 30.9% | [3] -7.55% | [4] 25.2% | [5] 28.1% | [6] -9.7%

O=P(O)(O)OCC1OC(n2cnc3c(=S)nc[nH]c32)C(O)C1O (configuration not stated)
inactive: [1] -17.4% | [2] 3.95% | [3] -14.1% | [4] 3.9% | [5] -7.7% | [6] -3.55%

O=C(Nc1cccc(I)c1)OCCCl
active: [1] 79.8% | [3] 87.2%
inactive: [2] 7.5% | [4] 0.4% | [5] -7.55% | [6] 57.2%

NC(N)=N/N=C(/CC1OC(=O)c2ccccc21)c1ccc2ccccc2c1 (configuration not stated)
inactive: [1] -3.2% | [2] -12.4% | [3] -2.65% | [4] 6.5% | [5] -16.1% | [6] -11.9%

CCc1ccc2c(c1)C(O)(C#Cc1ccccc1)c1cc(CC)ccc1C2(O)C#Cc1ccccc1 (configuration not stated)
inactive: [1] 37.5% | [2] 25.2% | [3] 45.5% | [4] 22.9% | [5] -4.8% | [6] 32.7%

COC1/C=C/OC2(C)Oc3c(C)c(O)c4c(c3C2=O)C(N)=C(NC2CC2)C(=NC(=O)/C(C)=C\C=C\C(C)C(O)C(C)C(O)C(C)C(OC(C)=O)C1C)C4=O (configuration not stated)
inactive: [1] 15.7% | [2] 32.7% | [3] 41.2% | [4] 49% | [5] 31.9% | [6] 33.1%

Cc1cc(C)c(C(=O)c2cccc(C)c2C(=O)O)c(C)c1
inactive: [1] 4% | [2] -20.8% | [3] 7.85% | [4] 14.1% | [5] 9.85% | [6] 18%

COC(=O)C1=CN(CCc2ccc(O)cc2)C(=O)C2C1CC(O)C2C (configuration not stated)
inactive: [1] 5.6% | [2] -6.2% | [3] 1.2% | [4] -2.2% | [5] -4.55% | [6] -10.2%

CC1(C)NC(=O)C(NC(=O)C(N)CC(=O)O)CCCCNC(=O)CCNC1=O (configuration not stated) (H-DK[Aib][βAla]; lactam 2-C; configuration not given here)
inactive: [1] -4.35% | [2] -67.5% | [3] -32.3% | [4] -10.6% | [5] 6.35% | [6] -17.9%

O=c1[nH]c2ccc([N+](=O)[O-])cc2nc1/C(=N/Nc1ccccc1)C(O)c1ccco1 (configuration not stated)
inactive: [1] -4.6% | [2] -9.1% | [3] -12.8% | [4] 6% | [5] -10.6% | [6] 12.9%

O=c1[nH][nH]c2ccccc12
inactive: [1] 23.1% | [2] -11.3% | [3] 13.1% | [4] 13.9% | [5] 8.9% | [6] 12.2%

Cc1cccc(NC(=O)c2ccc(Cl)cc2Cl)c1
inactive: [1] 9.1% | [2] 14.1% | [3] 6.8% | [4] 13.6% | [5] 21.3% | [6] 22.2%

COC(=O)C1CCCCCCCCCCC12SCCCS2 (configuration not stated)
inactive: [1] -32.5% | [2] -11.4% | [3] -17.5% | [4] 16.2% | [5] -5.7% | [6] -30%

COc1cccc2c1OC1(N3CCOCC3)CCCCC1C2C[N+](=O)[O-] (configuration not stated)
inactive: [1] 6.8% | [2] -14% | [3] 12.3% | [4] 3.35% | [5] -7.9% | [6] -11.1%

CCOC(=O)Cn1cncc1C
inactive: [1] -33.6% | [2] -6.6% | [3] -13.5% | [4] -73.6% | [5] -3.4% | [6] -7.1%

CCCCCC(Br)C(Br)CC(Br)C(Br)CC(Br)C(Br)CCCCC(=O)O (configuration not stated)
inactive: [1] 11.2% | [2] -5.8% | [3] 9.6% | [4] -31.9% | [5] -0.7% | [6] 22.6%

ClC1=C(Cl)C(Cl)(Cl)c2c3c(c4c(c21)C(Cl)(Cl)C(Cl)=C4Cl)C(Cl)(Cl)C(Cl)=C3Cl
inactive: [1] -0.6% | [2] 17.1% | [3] 5.15% | [4] -53.8% | [5] 9.1% | [6] 7.45%

From PubChem BioAssay (NCI)
